From PubChem BioAssay (EPA / NIEHS) come the findings set out here.

Structures are written as SMILES. Active and inactive are the calls of the source. How the source made its calls: active means hit-call score of the fitted dose curve at least 0.9, where 1 is the maximum; inactive means score below 0.9.

A short description of assay [1]: BSK_4H_SRB: Viability Assessment in the BioMAP Diversity Plus: 4H Assay (AID 2283027).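 Further: cells exposed to compound for 24 h before staining.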 The conditions noted are these: primary human endothelial cells (HUVEC). The gist of the method:
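Cytotoxicity read-out in primary human endothelial cells: after 24 h compound exposure, cells were TCA-fixed (10%), stained with 0.1% SRB and absorbance taken at 560 nm. Values fitted in both directions relative to DMSO.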

Assay [2] can be described thus: BSK_BE3C_SRB: Viability Assessment in the BioMAP Diversity Plus: BE3C Assay (AID 2283028). As to conditions: primary human bronchial epithelial cells. A digest of the protocol:
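Overt cytotoxicity was assessed as total protein in confluent human primary bronchial epithelial cultures 24 h after chemical addition, using 0.1% sulforhodamine B staining read at 560 nm.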

Read-out in assay [3]: Thrombomodulin, THBD (gene 7056)
Briefly: BSK_3C_Thrombomodulin: BioMAP Diversity Plus: 3C Assay for Thrombomodulin Biomarker Activity (AID 2283029). As to conditions: primary human endothelial cells (HUVEC); actives raise or lower the signal. A digest of the protocol:
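ELISA measurement of thrombomodulin on HUVEC surface 24 h after chemical dosing; activity fitted in both directions relative to DMSO vehicle.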

Read-out in assay [4]: Urokinase-type plasminogen activator receptor (uPAR), PLAUR (gene 5329)
The experiment in a line: BSK_4H_uPAR: BioMAP Diversity Plus: 4H Assay for Urokinase-type plasminogen activator receptor (uPAR) Biomarker Activity (AID 2283030). The conditions noted are these: primary human endothelial cells (HUVEC); actives raise or lower the signal. The gist of the method: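 Chemicals are dosed onto human vascular endothelial primary cells (umbilical vein). After 24 h, uPAR is read by ELISA. Gain or loss of signal is fitted relative to DMSO.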

Read-out in assay [5]: Vascular endothelial growth factor receptor 2 (Homo sapiens) (UniProt P35968)
Briefly: BSK_4H_VEGFRII: BioMAP Diversity Plus: 4H Assay for Vascular endothelial growth factor receptor 2 (VEGFR2) Biomarker Activity (AID 2283031). The conditions noted are these: primary human endothelial cells (HUVEC); actives raise or lower the signal. A digest of the protocol: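 VEGFRII levels on human vascular endothelial primary cells were determined by ELISA at 24 hours post-dosing, with gain- or loss-of-signal fitted against DMSO controls.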

Read-out in assay [6]: Human Leukocyte Antigen - DR isotype (HLADR), HLA-DRA (gene 3122)
The experiment in a line: BSK_BE3C_HLADR: BioMAP Diversity Plus: BE3C Assay for Human Leukocyte Antigen - DR isotype (HLADR) Biomarker Activity (AID 2283032). As to conditions: primary human bronchial epithelial cells; actives raise or lower the signal. The gist of the method:
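Cell-surface HLA-DR ELISA readout at 24 h after dosing in the BE3C primary human lung bronchial epithelial system; gain or loss of signal against DMSO, with parallel sulforhodamine B staining of total protein for overt cytotoxicity.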

Read-out in assay [7]: Vascular cell adhesion molecule 1 (VCAM1), VCAM1 (gene 7412)
The experiment in a line: BSK_4H_VCAM1: BioMAP Diversity Plus: 4H Assay for Vascular cell adhesion molecule 1 (VCAM1) Biomarker Activity (AID 2283033).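 Further: cell-surface VCAM-1 protein measured by ELISA.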 The conditions noted are these: primary human endothelial cells (HUVEC); actives raise or lower the signal. A digest of the protocol:
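VCAM-1 ELISA read 24 h after chemical dosing of HUVEC in the BioMAP 4H system, with gain or loss of signal fitted relative to DMSO. Parallel SRB staining (560 nm) checked overt cytotoxicity.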

Read-out in assay [8]: Interferon-gamma inducible Protein 10 (IP10), CXCL10 (gene 3627)
The experiment in a line: BSK_BE3C_IP10: BioMAP Diversity Plus: BE3C Assay for Interferon-gamma inducible Protein 10 (IP10) Biomarker Activity (AID 2283034). The conditions noted are these: primary human bronchial epithelial cells; actives raise or lower the signal. The gist of the method:
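IP-10 quantified by ELISA in human primary bronchial epithelial cell cultures at 24 hours post-dosing. Gain or loss of signal fitted relative to DMSO; parallel SRB staining assessed overt cytotoxicity.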

Read-out in assay [9]: Monokine induced gamma interferon (MIG), CXCL9 (gene 4283)
The experiment in a line: BSK_BE3C_MIG: BioMAP Diversity Plus: BE3C Assay for Monokine induced gamma interferon (MIG) Biomarker Activity (AID 2283035). The conditions noted are these: primary human bronchial epithelial cells; actives raise or lower the signal. A digest of the protocol: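 ELISA quantified MIG after 24 h exposure of primary bronchial epithelial cultures, analysed in both directions relative to DMSO. Cytotoxicity tracked in parallel cultures by sulforhodamine B staining.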

Read-out in assay [10]: Transforming growth factor beta 1 (TGFb1), TGFB1 (gene 7040)
Briefly: BSK_BE3C_TGFb1: BioMAP Diversity Plus: BE3C Assay for Transforming growth factor beta 1 (TGFb1) Biomarker Activity (AID 2283036;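 on outcome: TGF-b1 protein level measured by ELISA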). As to conditions: primary human bronchial epithelial cells; actives raise or lower the signal. A digest of the protocol:
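ELISA readout of TGF-b1 from human lung bronchial epithelial primary cells, taken 24 h post-treatment. Gain or loss of signal fitted relative to DMSO baseline, with parallel SRB staining for overt cytotoxicity.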

Read-out in assay [11]: Plasminogen activator inhibitor-1 (PAI1), SERPINE1 (gene 5054)
The experiment in a line: BSK_BE3C_PAI1: BioMAP Diversity Plus: BE3C Assay for Plasminogen activator inhibitor-1 (PAI1) Biomarker Activity (AID 2283037). As to conditions: primary human bronchial epithelial cells; actives raise or lower the signal. A digest of the protocol: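 PAI-1 was measured by ELISA in human primary bronchial epithelial cultures 24 h after chemical dosing, with cytotoxicity checked by SRB total-protein staining in parallel cultures. Activity was fitted in both directions relative to DMSO.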

Read-out in assay [12]: urokinase plasminogen activator (uPA), PLAU (gene 5328)
Briefly: BSK_BE3C_uPA: BioMAP Diversity Plus: BE3C Assay for urokinase plasminogen activator (uPA) Biomarker Activity (AID 2283038).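 On outcome: uPA protein level quantified by ELISA in cell cultures; uPA read one day after compound addition.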 The conditions noted are these: primary human bronchial epithelial cells; actives raise or lower the signal. The gist of the method: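 Measured by ELISA: uPA from human primary bronchial epithelial cells 24 h after chemical treatment. Values derive from bidirectional curve fitting with DMSO serving as negative control. Total protein by SRB staining in parallel wells flagged overt cytotoxicity.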

Read-out in assay [13]: Urokinase-type plasminogen activator receptor (uPAR), PLAUR (gene 5329)
The experiment in a line: BSK_BE3C_uPAR: BioMAP Diversity Plus: BE3C Assay for Urokinase-type plasminogen activator receptor (uPAR) Biomarker Activity (AID 2283039).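 Further: cells exposed to compound for one day before measurement.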 As to conditions: primary human bronchial epithelial cells; actives raise or lower the signal. The gist of the method: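 uPAR levels were measured by ELISA after 24 h compound treatment of primary human bronchial epithelial cells, fitted in both directions relative to DMSO. Parallel SRB staining served as the cytotoxicity read-out.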

Read-out in assay [14]: Interleukin-6 (IL6), IL6 (gene 3569)
The experiment in a line: BSK_CASM3C_IL6: BioMAP Diversity Plus: CASM3C Assay for Interleukin-6 (IL6) Biomarker Activity for (AID 2283040). The conditions noted are these: primary human coronary artery smooth muscle cells; actives raise or lower the signal.

Read-out in assay [15]: Tissue plasminogen activator (tPA), PLAT (gene 5327)
Briefly: BSK_BE3C_tPA: BioMAP Diversity Plus: BE3C Assay for Tissue plasminogen activator (tPA) Biomarker Activity (AID 2283041).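 On outcome: tPA level quantified by ELISA one day after compound addition.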 As to conditions: primary human bronchial epithelial cells; actives raise or lower the signal. A digest of the protocol:
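tPA measured by ELISA 24 h after dosing human primary bronchial epithelial cells (BE3C system). Changes in either direction were fitted against DMSO. Parallel cultures were stained with SRB to flag overt cytotoxicity.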

Read-out in assay [16]: Interleukin-8 (IL8), CXCL8 (gene 3576)
The experiment in a line: BSK_CASM3C_IL8: BioMAP Diversity Plus: CASM3C Assay for Interleukin-8 (IL8) Biomarker Activity (AID 2283042).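 Further: IL-8 protein level quantified by ELISA.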 The conditions noted are these: primary human coronary artery smooth muscle cells; actives raise or lower the signal.

Read-out in assay [17]: Human Leukocyte Antigen - DR isotype (HLADR), HLA-DRA (gene 3122)
The experiment in a line: BSK_CASM3C_HLADR: BioMAP Diversity Plus: CASM3C Assay for Human Leukocyte Antigen - DR isotype (HLADR) Biomarker Activity (AID 2283043).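 Further: cell-surface HLA-DR protein level quantified by ELISA.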 As to conditions: primary human coronary artery smooth muscle cells; actives raise or lower the signal.

Read-out in assay [18]: Macrophage colony-stimulating factor (MCSF), CSF1 (gene 1435)
Briefly: BSK_CASM3C_MCSF: BioMAP Diversity Plus: CASM3C Assay for Macrophage colony-stimulating factor (MCSF) Biomarker Activity (AID 2283044).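 Further: M-CSF protein amount quantified by ELISA after 24 h exposure.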 The conditions noted are these: primary human coronary artery smooth muscle cells; actives raise or lower the signal.

Read-out in assay [19]: Low-density lipoprotein receptor (LDLR), LDLR (gene 3949)
Briefly: BSK_CASM3C_LDLR: BioMAP Diversity Plus: CASM3C Assay for Low-density lipoprotein receptor (LDLR) Biomarker Activity (AID 2283045).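 Further: LDLR protein level on the cell surface quantified by ELISA.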 As to conditions: primary human coronary artery smooth muscle cells; actives raise or lower the signal.

Read-out in assay [20]: Monocyte Chemoattractant Protein-1 (MCP1), CCL2 (gene 6347)
Briefly: BSK_CASM3C_MCP1: BioMAP Diversity Plus: CASM3C Assay for Monocyte Chemoattractant Protein-1 (MCP1) Biomarker Activity (AID 2283046).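 Further: MCP-1 level quantified by ELISA 24 h after dosing.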 The conditions noted are these: primary human coronary artery smooth muscle cells; actives raise or lower the signal.

For `CCOCCOCCO`, the result in [1], in assay [2], in assay [3], in assay [4], in assay [5] and in assay [6] was inactive. For the same molecule, the outcome in [7], in assay [8], in assay [9], in assay [10], in assay [11] and in [12] was inactive. Moreover, the result in [13], in assay [14], in assay [15], in assay [16], in assay [17] and in [18] was inactive. Moreover, the result in [19] and in assay [20] was inactive.

In the case of `NC(=Nc1ccccc1)Nc1ccccc1`, the outcome in [1], in assay [2], in [3], in [4], in [5] and in assay [6] was inactive. For the same molecule, the outcome in [7], in [8], in assay [9], in assay [10], in assay [11] and in [12] was inactive. The result in assay [13], in assay [14], in [15], in [16], in assay [17] and in assay [19] was inactive. In addition, the result in assay [20] was inactive. Besides, the AC50 (in general, the concentration giving half of the maximal activity seen) in assay [18] was 3.97 µM (active).

On to `CCCCCCC(CCCCCCCCCCC(=O)OCC(COC(C)=O)OC(C)=O)OC(C)=O` (stereo not given), for which the outcome in [1], in assay [2], in [3], in assay [4], in assay [5] and in assay [7] was inactive. In addition, the outcome in assay [13], in [14], in assay [16], in assay [17], in assay [18] and in assay [19] was inactive. For the same molecule, the result in assay [20] was inactive. In addition, the AC50 in [6] is 10 µM (active); in assay [8] it was 11.4 µM (active); in assay [9], 13.7 µM (active); in assay [10], 7.57 µM (active); in [11], 7.39 µM (active); in assay [12] it was 13.2 µM (active). Moreover, the AC50 in assay [15] is 3.58 µM (active).

As for `N[C@@H](Cc1c[nH]c2ccccc12)C(=O)O`, the result in assay [1], in assay [2], in assay [3], in assay [4], in assay [5] and in [6] was inactive. Further, the result in assay [7], in [8], in assay [9], in [10], in assay [11] and in assay [12] was inactive. The outcome in assay [13], in assay [14], in assay [15], in assay [16], in assay [17] and in assay [18] was inactive. Besides, the outcome in assay [19] and in assay [20] was inactive.

For `Cc1cc(Cc2ccc(N)c(C)c2)ccc1N`, the result in assay [1], in assay [2], in [3], in assay [4], in assay [5] and in [6] was inactive. The result in assay [7], in assay [8], in [9], in assay [10], in assay [11] and in [12] was inactive. The result in assay [13], in assay [14], in assay [15], in assay [16], in assay [17] and in assay [18] was inactive. For the same molecule, the outcome in assay [19] and in assay [20] was inactive.

As to `CCCCCCCCCC[N+](C)(C)[O-]`, the outcome in [1], in assay [2], in assay [3], in assay [4], in [5] and in assay [6] was inactive. The outcome in assay [7], in [8], in assay [9], in assay [10], in assay [11] and in [12] was inactive. In addition, the result in assay [13], in assay [14], in assay [15], in assay [16], in [17] and in assay [18] was inactive. Besides, the result in [19] and in [20] was inactive.
